PubChem BioAssay (EPA / NIEHS)
Inconclusive results are not listed. Calls of active or inactive are those of the source. How the source made its calls: active means hit-call score of the fitted dose curve at least 0.9, where 1 is the maximum; inconclusive means response in the unintended direction; inactive means score below 0.9.

Legend:
[1] = molecular target: guinea pig Opioid, Kappa 1 Receptor (OpiateK), OPRK1 (gene 100135587) (UniProt P41144); test: NVS_GPCR_gOpiateK: NovaScreen (NVS) G Protein-Coupled Receptor Assay for guinea pig Opioid, Kappa 1 Receptor (OpiateK) (AID 2283252);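 further: radioligand displacement from kappa opioid receptor in guinea pig cerebellar membranes; active means reduced radioligand binding relative to DMSO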
In short: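 Cell-free tissue prep: guinea pig cerebellar membranes, radioligand displacement, 2 h incubation. Readout: filtration plus scintillation counting. Primary single-point 25 uM duplicate; actives retested in concentration series; DMSO negative control.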

[2] = molecular target: D(1A) dopamine receptor (Homo sapiens) (UniProt P21728); test: NVS_GPCR_hDRD1: NovaScreen (NVS) G Protein-Coupled Receptor Assay for human Dopamine Receptor D1 (DRD1) (AID 2283269)
In short: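 Cell-free competition with radioligand, filter-trapped and scintillation-counted 1 h post-dose, using HEK293-derived human D1 preparation. Duplicate single-point testing at 25 uM first, then concentration series for actives; DMSO served as baseline, loss-of-signal scored.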

[3] = molecular target: human Neurokinin, NK2 Receptor, TACR2 (gene 6865) (UniProt P21452); test: NVS_GPCR_hNK2: NovaScreen (NVS) G Protein-Coupled Receptor Assay for human Neurokinin, NK2 Receptor (AID 2283278);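 further: actives reduce bound radioligand signal relative to DMSO baseline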
In short: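 Cell-free radioligand binding using receptor protein extracted from CHO cells; readings taken 4 hours after chemical dosing by filter-based scintillation counting. Primary screen ran single concentration (25 uM) in duplicate; actives followed up in concentration series, loss-of-signal versus DMSO baseline.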

[4] = molecular target: human Adenosine A2a Receptor (AdoRA2a), ADORA2A (gene 135) (UniProt P29274); test: NVS_GPCR_hAdoRA2a: NovaScreen (NVS) G Protein-Coupled Receptor Assay for human Adenosine A2a Receptor (AdoRA2a) (AID 2283256)
In short: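 HEK293-derived receptor preparation, radioligand displacement, 1.5 h, filtration + scintillation read. Loss of bound signal scored vs DMSO. Single-point 25 uM in duplicate first, then concentration-response for actives.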

Chain of D(1A) dopamine receptor (Homo sapiens) (P21728 whole entry, looked up): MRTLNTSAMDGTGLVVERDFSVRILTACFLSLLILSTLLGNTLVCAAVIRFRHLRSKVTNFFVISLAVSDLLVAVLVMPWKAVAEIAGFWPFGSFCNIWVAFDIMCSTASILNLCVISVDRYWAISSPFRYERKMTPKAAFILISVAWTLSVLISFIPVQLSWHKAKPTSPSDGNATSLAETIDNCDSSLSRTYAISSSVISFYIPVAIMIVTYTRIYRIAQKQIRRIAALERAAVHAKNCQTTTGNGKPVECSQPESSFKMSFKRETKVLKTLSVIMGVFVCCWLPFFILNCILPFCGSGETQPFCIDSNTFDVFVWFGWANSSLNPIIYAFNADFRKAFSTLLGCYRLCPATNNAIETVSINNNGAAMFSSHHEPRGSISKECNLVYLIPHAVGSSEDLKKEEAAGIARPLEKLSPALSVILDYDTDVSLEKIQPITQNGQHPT
Chain of guinea pig Opioid, Kappa 1 Receptor (OpiateK), OPRK1 (gene 100135587) (P41144 whole entry, looked up): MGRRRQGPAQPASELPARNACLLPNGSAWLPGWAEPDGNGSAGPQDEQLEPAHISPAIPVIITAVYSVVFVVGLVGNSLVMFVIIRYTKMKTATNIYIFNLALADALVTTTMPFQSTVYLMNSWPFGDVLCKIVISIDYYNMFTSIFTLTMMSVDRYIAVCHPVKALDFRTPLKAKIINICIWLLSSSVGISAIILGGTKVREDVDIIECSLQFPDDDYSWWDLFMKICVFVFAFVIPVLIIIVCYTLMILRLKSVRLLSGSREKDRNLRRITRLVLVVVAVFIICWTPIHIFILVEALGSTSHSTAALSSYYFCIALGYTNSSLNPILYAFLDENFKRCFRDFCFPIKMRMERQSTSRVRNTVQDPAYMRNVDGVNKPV
Chain of human Neurokinin, NK2 Receptor, TACR2 (gene 6865) (P21452 whole entry, looked up): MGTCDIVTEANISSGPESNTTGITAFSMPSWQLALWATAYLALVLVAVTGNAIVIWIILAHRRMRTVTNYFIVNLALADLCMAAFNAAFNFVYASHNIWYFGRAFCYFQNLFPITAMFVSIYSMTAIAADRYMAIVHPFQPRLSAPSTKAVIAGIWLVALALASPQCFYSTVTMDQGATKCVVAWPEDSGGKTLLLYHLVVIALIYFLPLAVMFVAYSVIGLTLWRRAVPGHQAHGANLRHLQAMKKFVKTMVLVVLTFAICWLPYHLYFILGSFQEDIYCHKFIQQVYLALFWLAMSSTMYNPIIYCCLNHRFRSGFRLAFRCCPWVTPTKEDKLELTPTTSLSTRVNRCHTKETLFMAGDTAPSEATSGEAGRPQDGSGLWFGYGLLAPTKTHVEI
Chain of human Adenosine A2a Receptor (AdoRA2a), ADORA2A (gene 135) (P29274 whole entry, looked up): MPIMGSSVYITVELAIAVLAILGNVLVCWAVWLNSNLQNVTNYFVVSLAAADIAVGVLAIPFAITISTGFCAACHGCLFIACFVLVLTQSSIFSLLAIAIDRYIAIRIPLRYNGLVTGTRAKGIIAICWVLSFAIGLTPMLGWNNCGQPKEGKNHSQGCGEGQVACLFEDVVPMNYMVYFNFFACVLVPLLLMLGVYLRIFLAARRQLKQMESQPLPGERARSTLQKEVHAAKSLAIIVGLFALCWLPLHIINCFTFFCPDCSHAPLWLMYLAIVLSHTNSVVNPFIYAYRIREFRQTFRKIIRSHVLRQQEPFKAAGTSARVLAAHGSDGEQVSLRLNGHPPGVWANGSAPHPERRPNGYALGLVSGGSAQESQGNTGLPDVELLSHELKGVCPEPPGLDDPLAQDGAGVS

Compound: O=S1(=O)CC(Cl)(Cl)C(Cl)(Cl)C1
- outcome [1]: inactive
- AC50 [2]: 20.1 µM (active)
- outcome [3]: inactive

Compound: C#C[C@]1(O)CC[C@H]2[C@@H]3CCc4cc(O)ccc4[C@H]3CC[C@@]21C
- AC50 [4]: 6.76 µM (active)

Compound: Cc1cc(O)c(C)c(C)c1O
- outcome [1]: inactive

Compound: CCCCCC1C(=O)CCC1CC(=O)OC (stereo not drawn)
- outcome [1]: inactive

Compound: CC(C)(O)CCc1ccccc1
- outcome [2]: inactive

Compound: CC(=O)OCC=C(C)CCC=C(C)CCC=C(C)C
- outcome [2]: inactive
